Sfp PPTase inh = Sfp phosphopantetheinyl transferase inhibition. hit rate 3.5% among 310,000. Potency, µM, hits mostly inhibitors. Q9F4F7. Biochemical Sfp PPTase activity, qHTS. AID 1490;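 also: the enzyme is Sfp with the accession as filed and its product quenches rhodamine fluorescence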
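Fluorescence-quenching assay with 15 nM Sfp, 5 uM rhodamine-CoA and 12.5 uM BHQ-2-labelled ybbR peptide in pH 7.6 Hepes/MgCl2 buffer. Enzyme was pre-incubated with compound for 15 min at room temperature. Rate was taken from the 30-min fluorescence change (525/598 nm).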
BAZ2B block = BAZ2B (human) inhibition; Q9UIF8; Potency, µM (series often up to 114 µM), actives largely listed as inhibitors; AID 504333; hit rate 4.4% among 360,000; AlphaScreen BAZ2B-H3K14Ac peptide displacement; also: nearly all actives have a fitted effect of over 60% in size
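Inhibition is scored as reduced AlphaScreen emission. The BAZ2B/b-H3(5-23)K14Ac complex (50 nM each) in PBS pH 7.4, 0.01% Tween-20 meets compound (up to 110 uM) for 30 min at RT before bead addition.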
G9a inh = inhibitors of human histone lysine methyltransferase G9a. Q96KQ7. G9a H3K9 monomethylation, AlphaScreen, 2 h. Potency, µM (highest dose often 102 µM), most hits filed as inhibitors. hit rate 8.8% among 350,000; also: nearly all actives have a fitted effect of over 75% in size
Target sequence (Q96KQ7 913-1193 limits assumed): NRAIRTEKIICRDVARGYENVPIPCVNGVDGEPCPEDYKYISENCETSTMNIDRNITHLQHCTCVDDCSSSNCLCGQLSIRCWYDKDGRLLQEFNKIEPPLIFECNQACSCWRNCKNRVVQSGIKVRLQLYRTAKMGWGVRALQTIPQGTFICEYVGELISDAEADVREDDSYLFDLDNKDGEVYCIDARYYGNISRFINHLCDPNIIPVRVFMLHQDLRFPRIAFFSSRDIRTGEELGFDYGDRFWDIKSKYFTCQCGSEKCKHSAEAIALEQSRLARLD
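Using a bead-based AlphaScreen, monomethylated H3K9 product from 2 h room-temperature reactions (G9a 20 nM, peptide 500 nM, SAM 20 uM) was detected with 0.5 ug/mL rabbit anti-H3K9me1 antibody.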
JMJD2A Tudor = blocks the human JMJD2A Tudor domain | AlphaScreen JMJD2A-Tudor / H3K4me3 peptide binding | hit rate 4.4% among 390,000 | Potency, µM (top dose mostly 114 µM), hits mostly inhibitors | O75164 | AID 504339; also: nearly all actives have a fitted effect of over 50% in size
HP1b binding inh = HP1-beta chromodomain-methylated histone interaction inhibition. AlphaScreen HP1-beta / biotin-H3K9me3 peptide binding. AID 540317. P83916. Potency, µM (top dose mostly 114 µM), most hits filed as inhibitors. hit rate 0.56% among 390,000; also: nearly all actives have a fitted effect of over 70% in size
Target sequence (P83916 whole entry, looked up): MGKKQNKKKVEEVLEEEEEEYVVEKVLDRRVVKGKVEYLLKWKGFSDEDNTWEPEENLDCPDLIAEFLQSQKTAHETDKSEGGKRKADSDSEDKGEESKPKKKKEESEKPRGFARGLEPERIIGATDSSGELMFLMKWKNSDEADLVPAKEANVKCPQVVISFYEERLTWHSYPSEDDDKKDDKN
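HP1-beta protein (50 nM final) preincubated 30 min at room temperature with biotinylated H3(1-18)K9me3 peptide (50 nM) in PBS pH 7.4, 0.01% Tween-20, then compound added for 30 min. AlphaScreen streptavidin donor/nickel chelate acceptor beads (10 ug/mL final), 30 min dark, luminescence read.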
A number is an active result; – = inactive; ? = inconclusive; · = not tested or not shown; [ ] = dose if it differs, or a comment. Sampled rows, rich in hits. Any-hit rate of the full collection: about 12%. Calls follow the shape of the dose curve; as a rule, active = well fitted curve in the direction sought with a large enough effect; inconclusive = small, poorly fitted or top-dose-only effect, or another doubt; inactive = no such curve, though single readings can be large; an effect the other way counts as inactive or inconclusive.

SMILES	Sfp PPTase inh	BAZ2B block	G9a inh	JMJD2A Tudor	HP1b binding inh
CCn1c(NCc2ccc(N(C)C)cc2)nc2ccccc21	–	?	20µM	?	–
COc1ccc(-c2csc(Nc3cccnc3)n2)cc1	79µM	–	–	–	–
O=C(CCSc1ccc(Cl)cc1)NCc1ccccn1	–	–	–	–	–
C=CCNc1nc2c(c(=O)n(C)c(=O)n2C)n1CC(=C)C	–	–	–[12.7 µM]	–	–
CCn1nnc(NC(=O)c2cccnc2)n1	–	–	40µM	–	–
O=C(CN1CCOCC1)N1CCc2ccccc2C(c2ccccc2)C1 (centres undefined)	?	–	?	–	–
Cc1ccc(N(CC(=O)NN=C2CCN(C)CC2)S(=O)(=O)c2ccccc2)c(C)c1	–	–	–	–	–
O=C(Cc1nc(-c2ccc(Br)s2)cs1)NCCN1CCOCC1	50.1µM	–	–[12.7 µM]	–	–
O=C(NCCNc1nccc(C(F)(F)F)n1)c1cccc(C(F)(F)F)c1	–	–	·	–	–
C=CCOc1ccc(-c2nc3c(c(=O)[nH]c(=O)n3CCCC)n2C)cc1OC	–	–	–	32µM	–
CCN(CC)CCOC(=O)c1ccc(NC(=O)CCCN2C(=O)/C(=C\c3cccs3)SC2=S)cc1	50µM	20µM	·	25µM	?
CCNC(=S)N/N=C(\C)c1ccc2ccccc2c1OC(F)F	–	?	45µM	?	?
COC(=O)c1c(NC(=O)CN(C)CC(=O)Nc2ccc(C)cc2)sc2c1CCC(C)C2 (centres undefined)	·	–	–	–	–
O=C(N/N=C/c1sc(=O)n(-c2ccccc2)c1Cl)c1ccncc1	–	–	50µM	–	–
CCCOc1ccc(CCC(=O)O)cc1	–	–	·	–	–
Cn1c(=O)c2c(-c3ccc(Cl)cc3)n(Cc3ccccc3)cc2n(C)c1=O	·	–	–	–	–
COc1cccc(CNS(=O)(=O)c2c(C(=O)N3CCCCCC3)c(C)n(C)c2C)c1	–	–	–	22.4µM	–
c1ccc(Oc2ncnc3sccc23)cc1	–	–	–	–	–
COc1ccccc1-c1sc2cc3c(cc2c1-c1ccc(OCCN2CCOCC2)cc1)OCO3	·	·	·	50µM	–
CC(=O)c1cc2c(cc1NC(=O)CN1CCC(Cc3ccccc3)CC1)OCO2	–	–	–[2.33 µM]	–	–
CC(=O)O[C@H]1C[C@@]2(C)[C@H](C[C@@H](O)[C@H]3[C@@]4(C)CC[C@@H](O)[C@@H](C)[C@H]4CC[C@@]32C)C1=C(CCC=C(C)C)C(=O)O	–	·	–[12.7 µM]	·	·
Cc1ccc(SCC(=O)Nc2ccc(F)cc2[N+](=O)[O-])cc1C	–	13µM	?	?	50µM
O=C(NCc1ccco1)C(c1ccncc1)N(CCC1=CCCCC1)C(=O)Cn1nnc2ccccc21 (centres undefined)	–	–	–	–	–
COc1ccccc1NC(=O)CCC(=O)Nc1cc(OC)c(NC(=O)c2cccs2)cc1OC	–	–	–	79µM	–
CC12CCC(C(=O)NCc3ccc4c(c3)OCO4)(CC1=O)C2(C)C (centres undefined)	–	–	–	–[11.4 µM]	–
SMILES	Sfp PPTase inh	BAZ2B block	G9a inh	JMJD2A Tudor	HP1b binding inh
O=C(/C=C/c1cccnc1)c1cc(F)ccc1O	–	–	–	–	–
COc1cc(NC(=O)c2cc(Cl)ccc2Cl)ccc1-c1cc2ccccc2oc1=O	–	–	–[12.7 µM]	–	–
O=C(NCc1n[nH]c(=S)n1-c1cccc(C(F)(F)F)c1)c1ccco1	–	–	13µM	13µM	–
COC(=O)CN1C(=O)[C@H]2[C@@H](c3ccc(C)o3)N3C(=O)CN(Cc4ccccc4)C(=O)[C@@]3(Cc3ccccc3)[C@H]2C1=O	?	–	–	–	–
O=C(CCn1c(=O)oc2ccccc21)n1c(=O)oc2ccccc21	–	–	79µM	–	–
NS(=O)(=O)c1ccc(NCc2c(F)cccc2Cl)cc1	–	–	–	–	–
c1ccc(CN2CCC(N3CCC(N4CCCCCC4)CC3)CC2)cc1	?	?	45µM	1.4µM	–
COc1ccc(NC(C)=O)cc1S(=O)(=O)NC(Cc1ccccc1)C(=O)NC(C)c1ccccn1 (centres undefined)	·	·	·	–	–
CC(C)(C)C1C/C(=C/c2ccccn2)C(=O)/C(=C/c2ccccn2)C1 (centres undefined)	?	?	?	–[11.4 µM]	–
COC(=O)c1cnc2c(C(F)(F)F)cccc2c1OC	–	–	–[12.7 µM]	–	–
O=C(O)Cn1cc(/C=c2/sc3nc4ccccc4n3c2=O)c2ccccc21	–	?	50µM	56µM	?
CC(C)(C)c1cc(CSC(=S)NC2CCS(=O)(=O)C2)c(Br)c(C(C)(C)C)c1 (centres undefined)	–	–	?	–	–
O=C(C1=C(O)C(=O)N(Cc2ccco2)C1c1cccs1)c1cccs1 (centres undefined)	–	?	?	–	–

Assay outcomes deposited in PubChem BioAssay by National Center for Advancing Translational Sciences (NCATS).
